Source: PubChem BioAssay
C2C12 statin: suppressors of statin myotoxicity in C2C12 myotubes, primary screen, cell-based, single point, plate reader; C2C12 myotubes + simvastatin, ATP luminescence, 48 h; scaled: DMSO 0, geranylgeraniol control 100; rescue of ATP level, % at 7.49 µM; actives 0.78% (n = 330,000);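 active = mean ATP rescue above about 67%, or every replicate alone reaching that limit, limit read from the data, passing the limit was not always enough; inconclusive = no clear call, values can overlap the other calls; inactive = mean under the limit and some replicate under it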;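 also: myotubes were challenged with 10 µM simvastatin during compound exposure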
EBV LMP1 NFkB: EBV LMP1-driven NF-kappaB luciferase reporter inhibitors, primary screen, cell-based, luminescence, single point; LMP1-induced NF-kappaB luciferase reporter cells; inhibition, % at 12.5 µM; actives 0.69% (n = 350,000); AID 504558, 2011; in the data active = inhibition above about 41%; inconclusive = no clear call, values can overlap the other calls
esBAF inh: Bmi1 luciferase reporter increase in mESCs, primary screen, esBAF inhibitor project, mouse ES cells, Bmi1 luciferase knock-in, single point; 24 h; 100% = twice the neutral-well signal; AID 602393, 2012; actives 2% (n = 350,000); reporter increase, % at 12.5 µM; in the data active = activation above about 40%; inconclusive = no clear call, values can overlap the other calls;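 also: a rise in the Bmi1 reporter signal indicates esBAF inhibition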
TRPM1 prom inh: inhibitors of MITF-dependent TRPM1 promoter reporter, primary screen, cell-based, SK-MEL-5, single point, luciferase | inhibition, % at 12.5 µM | SK-MEL-5 TRPM1 promoter luciferase, 24 h | actives 0.83% (n = 330,000);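 active = mean inhibition across replicates of 60% or more, whatever share of single replicates reaches that level; inconclusive = some that reach 60%, reason not given; inactive = mean inhibition across replicates below 60%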
MITF act: activators of MITF-driven TRPM1 promoter reporter, primary screen, cell-based, SK-MEL-5, luciferase, single point. SK-MEL-5 TRPM1-promoter luciferase, 24 h; % of positive control, neutral wells = 0. activation, % at 12.5 µM. actives 0.75% (n = 300,000);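 active = mean activation of at least 80% with every replicate also reaching 80%; inconclusive = mean reaches 80% but some replicate falls short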
Wnt act: Wnt/beta-catenin pathway activators, primary screen, cell-based, plate reader, single point; Wnt/beta-catenin reporter cell assay, activator; activation, % at 9.35 µM; actives 1.2% (n = 300,000); AID 743398, 2014; in the data active = activation above about 30%, passing the limit was not always enough; inconclusive = no clear call, values can overlap the other calls
Hits are given with their value; – = inactive; ? = inconclusive; · = no result shown. Hits are enriched below; roughly 4% of the tested compounds scored in any of these assays.

SMILES | C2C12 statin | EBV LMP1 NFkB | esBAF inh | TRPM1 prom inh | MITF act | Wnt act
Fc1cccc2sc(N3CCCC3)nc12 | · | – | · | – | 86.1 | –
Cc1ccc2nc(SCC(=O)Nc3ccc4c(c3)OCCO4)[nH]c2c1 | – | – | – | – | – | –
CC(C)c1cc(C(=O)Nc2cccc(Cl)c2)no1 | – | – | – | – | 90 | ·
CC(C)c1cc(C(=O)Nc2cc(Br)ccc2O)no1 | – | – | 78 | – | – | –
COc1ccc(C(=O)OCC(=O)c2ccc3c(c2)NC(=O)CO3)cc1OC | – | – | – | – | – | –
Cn1c(=O)c2c(nc(SCCN3CCOCC3)n2Cc2ccc(F)cc2)n(C)c1=O | – | – | 56 | – | – | ·
O=c1cc(COc2ccc(Cl)c(Cl)c2)nc2sccn12 | – | – | 45 | – | – | ?
O=[N+]([O-])c1ccc(O)c(-c2cc(C(F)(F)F)nc(-c3ccccc3)n2)c1 | – | – | – | 89 | – | –
COc1ccccc1N(C)S(=O)(=O)c1ccc(C(=O)Nc2cc(OC)c(OC)c(OC)c2)cc1 | – | – | – | – | – | –
COc1cccc(-n2c(SCC(=O)O)nnc2-c2cccnc2)c1 | – | – | – | – | – | –
CCOc1cc(C2NN=C(c3ccccc3)S2)ccc1OCc1ccc(F)cc1 (stereo not drawn) | – | – | ? | – | – | ·
CCN(CC)c1ccc2cc(-c3nc4ccccc4[nH]3)c(=O)oc2c1 | – | – | – | 79 | – | ·
CN(C)c1ccc(N=Cc2nc(-c3ccccc3)oc2OC(=O)c2ccccc2)cc1 | · | – | · | – | – | 35
O=C(OCc1ccccc1)c1ccc(NCc2cc(O)ccc2O)cc1 | · | – | · | 81 | · | –
O=C(O)c1ccc(-c2cccc(Cl)c2)o1 | – | – | – | – | – | ·
Cc1nc(-c2cn[nH]c2-c2ccc(O)cc2O)cs1 | · | – | · | – | – | –
Cc1ccc(O)c(N=Nc2ccccc2)n1 | – | – | 62.8 | – | – | 41.1
O=C(NCc1cccs1)C1CCN(S(=O)(=O)c2cccs2)CC1 | – | – | – | – | – | ·
N#Cc1sc2nc3c(c(-c4ccco4)c2c1N)CCCC3 | 98 | – | – | – | – | ·
O=C(NN=Cc1c(O)ccc2ccccc12)c1ccc2c(c1)OCO2 | – | 74 | – | ? | – | –
Nc1ccc(NC(=O)NC2CCCCC2)cc1 | – | – | – | – | – | –
COc1ccc(OC)c(N/C=C/C(=O)c2ccccc2)c1 | – | 72 | – | – | · | –
Nc1nc2c(ncn2C2CCCC2)c(=O)[nH]1 | – | – | – | – | – | –
CC(C)C1C(C#N)=C(N)Oc2n[nH]c(-c3ccccc3)c21 (stereo not drawn) | · | – | – | – | · | –
Cc1cccc(NS(=O)(=O)c2ccc3[nH]c(=O)cc(C(=O)O)c3c2)c1 | · | – | · | – | – | –
SMILES | C2C12 statin | EBV LMP1 NFkB | esBAF inh | TRPM1 prom inh | MITF act | Wnt act
Cn1c(-n2c(-c3ccco3)nc3ccccc3c2=O)nc2ccccc21 | · | – | 49.0 | – | – | –
Cc1nc(CN(C)c2ncnc3ccc(-c4ccc5c(c4)OCO5)cc23)cs1 | – | · | 43 | · | · | –
C/C(=N\Nc1ccc([N+](=O)[O-])cc1)c1ccc(N)cc1 | – | – | – | – | – | –
CCCc1cc(C(=O)Nc2nnc(C)s2)cs1 | – | – | 50 | – | 85 | –
Cc1ccc(OCC(=O)Nc2sc3c(c2C#N)CCC3)cc1 | – | – | – | – | 111 | –
CCOC(=O)C1=C(C)N(C)C(=O)NC1c1ccccc1OC (stereo not drawn) | – | 40 | – | – | – | ·
O=c1c(-c2ccc(F)cc2)coc2c3c(ccc12)OCCO3 | – | – | 52.2 | – | 133.4 | –
COc1ccc2c(c1OC)C(=O)N1c3ccccc3COC21 (stereo not drawn) | – | – | – | – | ? | ·
CC(=O)c1c(C)[nH]c(C(=O)Nc2nc(C)cs2)c1C | – | 71.4 | – | – | – | –
CC(=O)c1cn(Cc2ccccc2)c(=O)n(Cc2ccc(F)cc2)c1=O | · | – | · | – | – | –
CC(C)c1ccc(-c2nc3ccccc3s2)cc1 | · | 70 | · | 92 | – | –
CCOc1ccc(/C=C2\SC(=S)N(CCC(=O)O)C2=O)cc1 | · | 47.4 | · | 84.8 | – | –
CC1CCCCC1NC(=S)Nc1ccc(SC(F)F)cc1 (stereo not drawn) | – | – | – | – | – | ·
CC(NC(=O)C1CCCC1)C1CC2CCC1C2 (stereo not drawn) | · | – | · | – | – | –
C#CCOCCOCCOCCNc1nc(N2CCN(C(=O)CCCCCCCCCCNC(=O)[C@@H](CCSC)n3cc(CCO)nn3)CC2)nc(N2CCN(C(=O)CCCCCCCCCCNC(=O)[C@H]([C@@H](C)CC)n3cc(CCCCN=C(N)N)nn3)CC2)n1 | – | – | – | 63 | – | ·
CO[C@@H]1CC[C@@H]2CCN(C)C(=O)[C@@H](C)N(C)C(=O)c3cc(C#N)ccc3OC[C@@H]1O2 | – | · | – | · | · | ·
O=C1CCC(=O)N1CCSC(=S)N1CCOCC1 | · | – | · | – | · | 35
COc1ccc(C=NNC(=O)c2cc(C)oc2C)cc1O | – | – | 65.7 | – | – | –
O=C(NCc1ccco1)C(c1ccc(F)cc1)N(CC1CCCO1)C(=O)Cn1nnc2ccccc21 (stereo not drawn) | 89.0 | – | – | – | – | –
O=c1cc(-c2ccncc2)oc2c1ccc1ccccc12 | – | – | – | – | · | –
O=C(NNC(=O)c1ccc(Cl)c(S(=O)(=O)Nc2ccc(Cl)cc2)c1)c1ccc(=O)[nH]c1 | · | – | · | – | – | –
CN1CCN(C(=O)C2=NOC3(C2)C(=O)Nc2ccccc23)CC1 (stereo not drawn) | · | · | · | · | · | –
Cc1cc([N+](=O)[O-])ccc1NC(=O)COc1nsnc1N1CCOCC1 | – | – | – | – | – | –
C=CCn1c(SCC(=O)c2[nH]c(C)c(C(=O)OCC)c2C)nc2scc(-c3ccc(OC)cc3)c2c1=O | · | – | · | 82 | – | –
COc1cc2c(oc(=O)c3cc(C)cc(OC)c32)c2c(C3OC(C)C(O)C(C)(O)C3O)ccc(O)c12 (stereo not drawn) | · | 78 | · | 65 | · | –
SMILES | C2C12 statin | EBV LMP1 NFkB | esBAF inh | TRPM1 prom inh | MITF act | Wnt act
Cc1ccc(S(=O)(=O)N2CCN(C(=O)COC(=O)COc3ccc(Cl)cc3)CC2)c(C)c1 | – | 58.3 | – | – | – | –
O=C(COc1ccccc1)N1CCN(S(=O)(=O)c2cccs2)CC1 | – | – | – | – | – | ·
NC(=O)C1CCN(c2cc(Cl)ccc2[N+](=O)[O-])CC1 | · | – | · | – | · | –
CCOC(=O)c1sc(NC(=O)c2ccc(CC)s2)nc1C | – | – | 51 | – | – | ·
O=[N+]([O-])c1cc(-c2ccc(C(=S)N3CCOCC3)o2)ccc1Cl | – | – | – | – | – | –
Clc1nccnc1N/N=C/c1ccc(Br)cc1 | – | – | – | – | · | –
Cc1snc(SCC(=O)c2ccc(Cl)cc2)c1C#N | – | – | – | – | 125.8 | ·
